Results on 40 compounds are retold here after PubChem BioAssay (Tox21).

The structures appear in SMILES notation. Where “and” joins values, the source holds several entries; their conditions need not be identical. Equal entries are not always repeated. Results filed as inconclusive are left out. A call without a number means that no potency is given here. Calls of active or inactive are those of the source. Calls come from the whole dose curve.
Potency is the fitted concentration of half-maximal effect.

This assay is described as follows: qHTS assay to identify small molecule agonists of the hypoxia (HIF-1) signaling pathway - cell viability counter screen (AID 1224844). Note: nearly all actives have a fitted effect of over 50% in size. Conditions: HRE-bla ME-180 viability, CellTiter-Glo luminescence, 17 h; series mostly up to 76.8 µM. The source says: National Center for Advancing Translational Sciences [NCATS]
NIH Chemical Genomics Center [NCGC]
U.S. Environmental Protection Agency [EPA]
National Institutes of Environmental Health Sciences [NIEHS]
National Toxicology Program [NTP]
U.S. Food and Drug Administration [FDA]
Hypoxia-inducible factor-1 (HIF-1) is the major hypoxia-regulated transcription factor that controls cellular responses to low oxygen concentration. HIF-1 is composed of two subunits: hypoxia responsive HIF-1-alpha and constitutively expressed HIF-1-beta, which is also known as aryl hydrocarbon receptor nuclear translocator. During hypoxic conditions, HIF-1-alpha heterodimerizes with HIF-1-beta and translocates into the nucleus where the HIF-1 complex binds to the hypoxia-response element (HRE) and activates expression of target genes such as VEGF (vascular endothelial growth factor). The HIF-1 pathway is essential to normal growth and development, and is involved in the pathophysiology of cancer, inflammation, and ischemia.
Using a beta-lactamase reporter-gene under control of the hypoxia response element, a cell-based assay [CellSensor(TM) HRE-bla ME-180 from Life Technologies, Carlsbad, CA] was used to measure hypoxia-induced signaling. Tox21 10K library compounds were measured for their ability to induce the reporter gene activity. The cytotoxicity of the Tox21 compound library against HRE-bla ME-180 cell line was tested in parallel by measuring cell viability using CellTiter-Glo assay (Promega, Madison, WI) in the same assay wells.
Tox21 Assay Protocol Summary:
HRE-bla ME-180 cells were dispensed at 2,000 cells per well in 6 uL of assay medium containing 0.5% dialyzed FBS into black wall/clear-bottom 1536-well plates using a Multidrop Combi (Thermo Scientific, Waltham, MA) dispenser. After the assay plates were incubated at 37C and 5% CO2 for 5 hrs, 23 nL of compounds dissolved in DMSO, positive controls or DMSO only was transferred to each well of the assay plate using a Pintool station (Kalypsys, San Diego, CA). The assay plates were incubated at 37C and 5% CO2 for 17 hrs. One uL of LiveBLAzerTM B/G FRET substrate (CCF4-AM) (Life Technologies) was added to each well using a Flying Reagent Dispenser (FRD, Aurora Discovery, San Diego, CA). After 2 hr incubation at room temperature, fluorescence intensity (405 nm excitation, 460 nm and 530 nm emissions) was measured using an Envision plate reader (PerkinElmer, Shelton, CT). For cytotoxicity, 4 ul/well of CellTiter-Glo reagent was added into the assay plates using an FRD. After 30 min incubation at room temperature, the luminescence intensity was measured using a ViewLux plate reader (PerkinElmer).
(In general: qHTS replaces the single test concentration by a dilution series.)
With `CN1C(C(=O)Nc2ccccn2)=C(O)c2ccccc2S1(=O)=O`, the Potency entry is “inactive”.

For `OCCO`, the Potency entry was “inactive”.

`CCCCNS(=O)(=O)c1ccccc1`: the Potency entry was “inactive”.

Take `OC1CCCCCCCCCCC1`: the Potency entry was “inactive”.

For the compound `COc1ccc(OC)c(C(O)CNC(=O)CN)c1` (stereo not given), the Potency entry was “inactive”.

Take `CN(C)C(=N)N=C(N)N`: the Potency result was “inactive”.

For the compound `c1ccncc1`, the Potency entry is “inactive”.

Consider `c1ccc2c(c1)c1cccc3ccc4cccc2c4c31`, for which the Potency entry was “inactive”.

Turning to `C#C[C@]1(O)CC[C@H]2[C@@H]3CCc4cc(OC)ccc4[C@H]3CC[C@@]21C`, the Potency entry is “inactive”.

As to `CC(CCC(=O)O)(c1ccc(O)cc1)c1ccc(O)cc1`, the Potency entry was “inactive”.

On to `COc1ccc(C(=O)CC(=O)c2ccc(C(C)(C)C)cc2)cc1`, for which the Potency result is “inactive”.

Consider `COc1cccc2c1C(=O)c1c(O)c3c(c(O)c1C2=O)C[C@@](O)(C(=O)CO)C[C@@H]3O[C@H]1C[C@H](N)[C@H](O)[C@H](C)O1`, for which the Potency is 5.49 µM (active) and 10.7 µM (active).

Consider `c1cc(-c2ccncc2)ccn1`, for which the Potency result was “inactive”.

Take `CN(C)CCC=C1c2ccccc2CCc2ccccc21`: the Potency is 38.9 µM (active).

`Cc1ccc(C(=O)c2cc(O)c(O)c([N+](=O)[O-])c2)cc1`: the Potency result was “inactive”.

On to `c1ccc2c(c1)Oc1ccccc1S2`, for which the Potency result is “inactive”.

In the case of `CCCCCCCCCC(=O)OC`, the Potency result is “inactive”.

Regarding `O=P(O)(O)O`, the Potency entry was “inactive”.

Take `CCC(C)c1ccccc1O` (stereo not given): the Potency result was “inactive”.

In the case of `C[C@]12CCC(=O)C=C1CC[C@@H]1[C@@H]2C(=O)C[C@@]2(C)[C@H]1CC[C@]2(O)C(=O)CO`, the Potency entry was “inactive”.

With `NNc1ccc(C(=O)O)cc1`, the Potency entry is “inactive”.

For `CC(C)=CCCC(C)CCO` (stereo not given), the Potency entry is “inactive”.

Regarding `Cc1cccc(C(=O)O)c1`, the Potency result was “inactive”.

Regarding `NC=O`, the Potency result is “inactive”.

For `CCCC(=O)O`, the Potency result was “inactive”.

In the case of `Cc1c(C(N)=O)cc([N+](=O)[O-])cc1[N+](=O)[O-]`, the Potency entry was “inactive”.

`O=C(COc1ccc(Cl)cc1)N1CCN(Cc2ccc3c(c2)OCO3)CC1`: the Potency result was “inactive”.

For the compound `C=C(C)C(=O)OCCOC(=O)C(=C)C`, the Potency entry is “inactive”.

As to `Cn1cnc([N+](=O)[O-])c1Sc1ncnc2nc[nH]c12`, the Potency result was “inactive”.

Consider `CCCCC(CC)COCC1CO1` (stereo not given), for which the Potency result was “inactive”.

Regarding `CNCCCC12CCC(c3ccccc31)c1ccccc12`, the Potency entry is “inactive”.

For the compound `c1ccc2sc(SSN3CCOCC3)nc2c1`, the Potency is 54.8 µM (active) and 54.9 µM (active).

For the compound `Cc1[nH]c(=O)c(C#N)cc1-c1ccncc1`, the Potency result is “inactive”.

For the compound `Nc1ccc(S(=O)(=O)Nc2cnc3ccccc3n2)cc1`, the Potency entry was “inactive”.

On to `O=C=Nc1ccc(Cc2ccc(N=C=O)cc2)cc1`, for which the Potency result was “inactive”.

For `COC(=O)c1ccccc1`, the Potency entry was “inactive”.

`CCCCOCCOCCOCCO`: the Potency entry is “inactive”.

With `CN(C)c1nc(N(C)C)nc(N(C)C)n1`, the Potency result is “inactive”.

Consider `COC(C)COC(C)COC(C)CO` (stereo not given), for which the Potency result is “inactive”.

In the case of `O=C(/C=C/c1ccccc1)OCc1ccccc1`, the Potency entry was “inactive”.
